This excerpt belongs to a sample that is enriched for hits.
TTR transcr act = activators of transthyretin transcription; activation, % at 16.7 µM; SH-SY5Y TTR promoter Gaussia luciferase, luminescence; 100% = recombinant luciferase protein wells; AID 1117267; 92,000 compounds, 1.3% hits;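 active = activation above the mean of all tested compounds plus 3 SD, cut at about 9.5% in these data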;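 also: cells exposed to compounds for one day before reading; 0% = median of all test compound wells on the plate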
TTR inh HuH7 = counter-screen for TTR activators: TTR transcription inhibitors in HuH7 cells; shares compounds with TTR transcr act; HuH7 TTR promoter-Gaussia luciferase reporter, luminescence; inhibition, % at 16.7 µM; 1,100 compounds, 4% hits; AID 1117279;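 active = average inhibition above the solvent-only control wells' mean plus 3 SD, cut at about 15% in these data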;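 also: 0% = cells with DMSO only and 100% = cells with inhibitor control FD; inhibitors lower well luminescence so higher value means more inhibition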
TTR act confirm = human TTR transcription activation, confirmation; shares compounds with TTR transcr act; SHSY5Y TTR promoter Gaussia luciferase, luminescence; 100% = purified Lucia enzyme wells, no cells; activation, % at 16.7 µM; 1,100 tested, under 10 active;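 active = mean activation above a set limit taken from the earlier primary screen, cut at about 11% in these data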;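 also: 0% = DMSO-treated cells and 100% = recombinant Lucia luciferase without cells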
* = called active by the depositor.

SMILES	TTR transcr act	others
Cc1ccc(Cl)c(NC(=O)CSc2cccc[n+]2[O-])c1Cl	14*	TTR inh HuH7=-9;TTR act confirm=0
C1CCCN(CCCCN2CCCCCC2)CC1	10*	TTR inh HuH7=-10;TTR act confirm=0
O=C(CN1CCc2ccccc2C1)Nc1ccc(F)cc1	2
Cc1ccc([N+](=O)[O-])cc1N=C(c1ccc([N+](=O)[O-])cc1)N1CCOCC1	1
COC(=O)[C@]12C[C@H](CC(=O)NCCCCc3ccccc3)C(=O)N(Cc3cccc4ccccc34)C1=C[C@H](C(C)(C)C)O[C@@H]2C	-1
N#CCCN(CCCN1CCOCC1)CN1C(=O)c2ccccc2C1=O	31*	TTR inh HuH7=-10;TTR act confirm=-1
C#CCOCCOCCOCCNc1nc(N2CCN(C(=O)[C@H](CCC(=O)O)n3cc([C@@H](N)CC(N)=O)nn3)CC2)nc(N2CCN(C(=O)[C@H](CCC(=O)O)n3cc([C@@H](N)CC(N)=O)nn3)CC2)n1	0
C[C@H]1CN=C(N(C)C)N1CCc1ccccc1	10*	TTR inh HuH7=1;TTR act confirm=2
COC(=O)[C@@]12CCCCN1[C@H](c1ccc(-c3ccc(C(C)=O)cc3)cc1)[C@H]1C(=O)N(C)C(=O)[C@H]12	-2
CC(=O)c1ccc(N2C(=NC(=O)C3CCCO3)SC3CS(=O)(=O)CC32)cc1 (configuration not stated)	-2
CCc1nc2ccc(C(=O)NCc3cccs3)cn2c1N(CC)CCOC	2
COc1cccc(CNC(=O)CCCn2nc(C)c3c(C)n(-c4ccc(C)cc4)nc3c2=O)c1OC	1
Cc1cc(C)nc(N2N=C(C(F)(F)F)CC2=O)n1	0
CC(C)Sc1nc2sccc2c(=O)n1-c1ccccc1	3
CNc1ccc(/C=C(\C#N)C(=O)Nc2ccccn2)cc1[N+](=O)[O-]	23*	TTR inh HuH7=-12;TTR act confirm=0
C[C@@H]1CN([C@@H](C)CO)C(=O)c2cccc(NC(=O)C3CCCCC3)c2O[C@@H]1CN(C)C(=O)NC1CCCCC1	3
COc1ccc(-c2cn(CC[C@@H]3CC[C@H](NC(=O)Cc4ccccn4)[C@@H](CO)O3)nn2)cc1	-1
COc1cc(/C=C(\C#N)C(=O)Nc2ccccn2)ccc1O	1
CCCS(=O)(=O)c1c(S(=O)(=O)CCC)c2ccc(C(N)=O)cn2c1C(=O)c1ccc(OC)cc1	6
Cc1nn(CC(=O)c2ccc3c(c2)OCCO3)c(=O)c(C#N)c1C	-1
C[C@H]1CN([C@@H](C)CO)C(=O)Cc2cc(NS(=O)(=O)c3cccs3)ccc2O[C@H]1CN(C)S(=O)(=O)c1cn(C)cn1	7
CN(C)CCCNC(=O)c1ccc(Cl)c(S(=O)(=O)N(C)c2ccccc2)c1	3
CCC(C(=O)NC1CCCC1)n1c(-c2ccccn2)nc2ccccc21 (configuration not stated)	-2
O=C(Nc1cccc(Cl)c1)Nc1ccc2c(c1)C(=O)OC2	2
COc1ccc(Nc2c(-c3ccc(F)cc3)nc3nc(C)cc(C)n23)cc1	0
SMILES	TTR transcr act	others
O=C(CCS(=O)(=O)c1ccc(Br)cc1)N1CCN(Cc2ccccc2)CC1	-1
CC1=C(C)[N+](=O)C2CCCCC2N1[O-] (configuration not stated)	13*	TTR inh HuH7=-6;TTR act confirm=0
CN(C)CCCNC(=O)c1cc(C(=O)C2CCCCC2)c[nH]1	0
CCCCC(=O)NCCNc1nc2c(c(=O)n(C)c(=O)n2C)n1Cc1ccc(F)cc1	14*
O=C(Cc1ccccc1)NC1CCCc2c1cnn2-c1ccc(F)cc1F (configuration not stated)	-2
CCN1CCN(Cc2ccc(NC(=O)c3ccc(C)c(NC(=O)c4cc(-c5ccc(Br)cc5)n[nH]4)c3)cc2C(F)(F)F)CC1	-4
CN(C)CCCNC(=O)c1ccc(-c2ccccc2)cc1	22*	TTR inh HuH7=-10;TTR act confirm=0
O=C(O)CNC(=O)C1(N2C(=O)c3ccccc3C2=O)CCCC1	0
CSc1ccccc1NC(=O)CN1CCN(S(=O)(=O)c2ccccc2[N+](=O)[O-])CC1	0
O=C(Cc1ccccc1)NN1C(=O)C2C3C=CC(C3)C2C1=O (configuration not stated)	2
COc1cccc(-c2cc3nc(C)c(C)c(N4CCN(Cc5ccco5)CC4)n3n2)c1	-3
CCOC(=O)c1cc(-c2ccccc2)n(CC(=O)NC(C)(C)C)c1C	1
O=c1[nH]c2nc(Br)[nH]c(=O)c2[nH]1	1
Cc1cn(CC(=O)c2ccccc2)c2ccccc12	0
CCCCn1c(=O)n(Cc2cccc(F)c2)c(=O)c2c1ncn2Cc1ccco1	19*	TTR inh HuH7=-5;TTR act confirm=0
COc1ccc(-c2noc(-c3ccoc3C)n2)cc1OC	0
O=C(C1CCCCC1)N1C[C@H](n2cc(-c3ccc(F)cc3)nn2)[C@@H](O)C[C@@H]1c1ccccc1	13*	TTR inh HuH7=-7;TTR act confirm=-1
Cc1ccccc1CN1CCCCC(NC(=O)c2cccc(F)c2)C1=O (configuration not stated)	-1
Cc1nn(C)c(C)c1/C=N/NC(=O)c1csc2ccccc12	-2
COc1ccccc1Cn1nc(C(=O)O)c2ccccc2c1=O	2
CC(=O)c1ccc(N2CCN(C(=O)c3ccc(C(=O)c4ccccc4)cc3)CC2)cc1	-2
COc1ccc(Cn2cc(COC(=O)NCC(C)C)nn2)cc1	-1
C/C(=N\OC(=O)c1ccc(F)cc1)c1ccc(F)c(F)c1	0
COc1cc(C(=O)NC(C)c2cccc3ccccc23)cc(OC)c1OC (configuration not stated)	18*	TTR inh HuH7=-35;TTR act confirm=0
Cc1ccc(S(=O)(=O)c2nc(-c3ccco3)oc2SCC(N)=O)cc1	0
SMILES	TTR transcr act	others
Cc1cc(S(=O)(=O)N2CCOCC2)ccc1OCC(=O)NCC1CCCO1 (configuration not stated)	1
O=C(COC(=O)CNC(=O)c1ccco1)Nc1ccc(Cl)cn1	-2
COC(=O)CSc1nnc(-c2ccc(OC)c(OC)c2)o1	3
COc1cc(CN2CCCC(CO)(Cc3ccccc3)C2)ccc1O (configuration not stated)	-1
O=C(O)C(=Cc1cccc([N+](=O)[O-])c1)c1ccc(Cl)cc1	-3
Cc1cc(C(F)F)n2nc(C(=O)Nc3c(F)cc(F)cc3Br)nc2n1	1
Cc1sccc1/C=N/NC(=O)c1cccc2ccccc12	-2
O=C(NCc1cccnc1)O[C@H]1CC[C@@]23CCCN2C(=O)CCC[C@H]3C1	1
COc1cccc(NC(=O)C2CCCO2)c1 (configuration not stated)	-1
COc1ccc(N2CCN(C(=O)C(NC(=O)c3c(F)cccc3F)C(C)C)CC2)cc1 (configuration not stated)	-1
CCOC(=O)C1CCCN(Cc2cc(OC)c(O)c(OC)c2)C1 (configuration not stated)	25*	TTR inh HuH7=-11;TTR act confirm=0
COc1ccc(OCC(=O)NNC(=O)C(=O)Nc2cc(OC)ccc2OC)cc1	2

From PubChem BioAssay
